Measured values published in PubChem BioAssay (NCATS).
Results filed as inconclusive are left out. The source made the active and inactive calls. Calls follow the shape of the dose curve; as a rule, active = well fitted inhibition curve with a large enough effect; inconclusive = small, poorly fitted or top-dose-only effect; inactive = flat fitted curve, though single readings scatter. Bridge positions count the residues as written; N and C are the ends. Square brackets hold non-standard residues; d marks the D form. Peptide text beside a SMILES is read from it. * marks the point of attachment. Ileψ(thiazoline)Cys = CC[C@H](C)[C@H](N)C1=N[C@H](C(=O)*)CS1; d(aIle) = CC[C@H](C)[C@@H](N)C(=O)O; dOrn = NCCC[C@@H](N)C(=O)O

Test system: not listed separately
Experiment: qHTS profiling for inhibitors of Plasmodium falciparum proliferation (AID 504749); also: nearly all actives have a fitted effect of over 60% in size;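 as to activity, negative = inhibition: 0% = DMSO vehicle and full inhibition = artemisinin control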
Conditions: P. falciparum in erythrocytes, SYBR Green DNA, 72 h; at 12.8 µM (top of the series); parasite line B
Procedure, shortened: (§1)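 Each compound contacts P. falciparum-infected red blood cells for 72 h at 37 C; lysis buffer (Tris, EDTA, saponin, Triton X, SYBR Green I) is added and fluorescence measured next morning; values normalized to controls.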
Potency is read from the fitted curve at half-maximal effect.

Structure (SMILES) | activity, negative = inhibition
C[C@@H]1C[C@H]2[C@@H]3C[C@H](F)C4=CC(=O)C=C[C@@]4(C)[C@]3(F)[C@H](O)C[C@]2(C)[C@@]1(O)C(=O)CO | -3.91% (inactive)
C[C@H](O)Cn1cnc2c1c(=O)n(C)c(=O)n2C | -0.935% (inactive)
CCCCC[C@H](O)/C=C\[C@@H]1[C@H](O)CC(=O)[C@@H]1CCCCCCC(=O)O | 1.76% (inactive)
CC(=C(CCOP(=O)(O)O)SC(=O)c1ccccc1)N(C=O)Cc1cnc(C)nc1N | 20.3% (inactive)
NC[C@@H]1O[C@@H](O[C@H]2[C@H](O)[C@H](O[C@@H]3O[C@H](CO)[C@@H](O)[C@H](N)[C@@H]3O)[C@@H](N)C[C@H]2N)[C@H](N)C[C@@H]1O | 18.7% (inactive)
CCc1c(C)[nH]c2c1C(=O)[C@H](CN1CCOCC1)CC2 | 6.66% (inactive)
CC[C@H](C)[C@H](N)C1=N[C@H](C(=O)N[C@@H](CC(C)C)C(=O)N[C@@H](CCC(=O)O)C(=O)N[C@@H](C(=O)N[C@H]2CCCCNC(=O)[C@@H](CC(N)=O)NC(=O)[C@@H](CC(=O)O)NC(=O)[C@@H](Cc3cnc[nH]3)NC(=O)[C@@H](Cc3ccccc3)NC(=O)[C@@H]([C@@H](C)CC)NC(=O)[C@@H](CCCN)NC2=O)[C@@H](C)CC)CS1 ({Ileψ(thiazoline)Cys}-LE[d(aIle)]K[dOrn][d(aIle)][dF][dH][dD][dN]; lactam 4-C) | 7.07% (inactive)
CCOC(=O)O[C@@H](C)OC(=O)[C@@H]1N2C(=O)[C@@H](NC(=O)[C@@H](N)c3ccccc3)[C@H]2SC1(C)C | 6.1% (inactive)
Cc1ccsc1/C=C\C1=NCCCN1C | 9.61% (inactive)
O=C(O)COCCN1CCN([C@@H](c2ccccc2)c2ccc(Cl)cc2)CC1 | 11.4% (inactive)
C#C[C@]1(O)CC[C@@H]2[C@H]3CCC4=CCCC[C@@H]4[C@@H]3CC[C@@]21C | 0.61% (inactive)
CC1(C)[C@@H](OC(=O)CCC(=O)O)CC[C@@]2(C)[C@H]1CC[C@@]1(C)[C@H]2C(=O)C=C2[C@H]3C[C@](C)(C(=O)O)CC[C@]3(C)CC[C@@]21C | 13.4% (inactive)
CN1CCO[C@H](c2ccccc2)c2ccccc2C1 | 0.83% (inactive)

Test system: 3D7
Experiment: as above
Conditions: P. falciparum in erythrocytes, SYBR Green DNA, 72 h; series mostly up to 12.8 µM; activity, negative = inhibition: at the top concentration
Procedure, shortened: as §1

Structure (SMILES) | activity, negative = inhibition | Potency
C[C@@H]1C[C@H]2[C@@H]3C[C@H](F)C4=CC(=O)C=C[C@@]4(C)[C@]3(F)[C@H](O)C[C@]2(C)[C@@]1(O)C(=O)CO | 2.75% (inactive) | 
C[C@H](O)Cn1cnc2c1c(=O)n(C)c(=O)n2C | 1.66% (inactive) | 
CCCCC[C@H](O)/C=C\[C@@H]1[C@H](O)CC(=O)[C@@H]1CCCCCCC(=O)O | -5.09% (inactive) | 
CC(=C(CCOP(=O)(O)O)SC(=O)c1ccccc1)N(C=O)Cc1cnc(C)nc1N | -1.16% (inactive) | 
NC[C@@H]1O[C@@H](O[C@H]2[C@H](O)[C@H](O[C@@H]3O[C@H](CO)[C@@H](O)[C@H](N)[C@@H]3O)[C@@H](N)C[C@H]2N)[C@H](N)C[C@@H]1O | 0.148% (inactive) | 
CCc1c(C)[nH]c2c1C(=O)[C@H](CN1CCOCC1)CC2 | 11.9% (inactive) | 
CC[C@H](C)[C@H](N)C1=N[C@H](C(=O)N[C@@H](CC(C)C)C(=O)N[C@@H](CCC(=O)O)C(=O)N[C@@H](C(=O)N[C@H]2CCCCNC(=O)[C@@H](CC(N)=O)NC(=O)[C@@H](CC(=O)O)NC(=O)[C@@H](Cc3cnc[nH]3)NC(=O)[C@@H](Cc3ccccc3)NC(=O)[C@@H]([C@@H](C)CC)NC(=O)[C@@H](CCCN)NC2=O)[C@@H](C)CC)CS1 ({Ileψ(thiazoline)Cys}-LE[d(aIle)]K[dOrn][d(aIle)][dF][dH][dD][dN]; lactam 4-C) | 6.23% (inactive) | 
O=C(N/N=C\c1ccc([N+](=O)[O-])o1)c1ccc(O)cc1 |  | 1580 nM (active)
CCOC(=O)O[C@@H](C)OC(=O)[C@@H]1N2C(=O)[C@@H](NC(=O)[C@@H](N)c3ccccc3)[C@H]2SC1(C)C | -9.4% (inactive) | 
Cc1ccsc1/C=C\C1=NCCCN1C | -2.42% (inactive) | 
O=C(O)COCCN1CCN([C@@H](c2ccccc2)c2ccc(Cl)cc2)CC1 | -2.55% (inactive) | 
C#C[C@]1(O)CC[C@@H]2[C@H]3CCC4=CCCC[C@@H]4[C@@H]3CC[C@@]21C | -14% (inactive) | 
CC1(C)[C@@H](OC(=O)CCC(=O)O)CC[C@@]2(C)[C@H]1CC[C@@]1(C)[C@H]2C(=O)C=C2[C@H]3C[C@](C)(C(=O)O)CC[C@]3(C)CC[C@@]21C | 3.12% (inactive) | 
C[C@H](CCC(=O)O)[C@H]1CC[C@@H]2[C@@H]3[C@@H](O)C[C@H]4C[C@@H](O)CC[C@@]4(C)[C@H]3CC[C@@]21C | -5.93% (inactive) | 
CN1CCO[C@H](c2ccccc2)c2ccccc2C1 | 2.4% (inactive) | 

Test system: 7G8
Experiment: as above
Conditions: P. falciparum in erythrocytes, SYBR Green DNA, 72 h; series mostly up to 12.8 µM; activity, negative = inhibition: at the top concentration
Procedure, shortened: as §1

Structure (SMILES) | activity, negative = inhibition | Potency
C[C@@H]1C[C@H]2[C@@H]3C[C@H](F)C4=CC(=O)C=C[C@@]4(C)[C@]3(F)[C@H](O)C[C@]2(C)[C@@]1(O)C(=O)CO | -7.4% (inactive) | 
C[C@H](O)Cn1cnc2c1c(=O)n(C)c(=O)n2C | 9.92% (inactive) | 
NC[C@@H]1O[C@@H](O[C@H]2[C@H](O)[C@H](O[C@@H]3O[C@H](CO)[C@@H](O)[C@H](N)[C@@H]3O)[C@@H](N)C[C@H]2N)[C@H](N)C[C@@H]1O | 7.72% (inactive) | 
CCc1c(C)[nH]c2c1C(=O)[C@H](CN1CCOCC1)CC2 | -4.52% (inactive) | 
C=C1c2c(Cl)ccc(O)c2C(O)=C2C(=O)[C@@]3(O)C(O)=C(C(N)=O)C(=O)[C@@H](N(C)C)[C@@H]3[C@@H](O)[C@H]12 |  | 3160 nM (active)
CCC(=O)OCC(=O)[C@@]1(OC(=O)CC)[C@H](C)C[C@@H]2[C@@H]3[C@H]([C@@H](O)C[C@@]21C)[C@]1(C)C=CC(=O)C=C1C[C@@H]3Cl |  | 1000 nM (active)
CC[C@H](C)[C@H](N)C1=N[C@H](C(=O)N[C@@H](CC(C)C)C(=O)N[C@@H](CCC(=O)O)C(=O)N[C@@H](C(=O)N[C@H]2CCCCNC(=O)[C@@H](CC(N)=O)NC(=O)[C@@H](CC(=O)O)NC(=O)[C@@H](Cc3cnc[nH]3)NC(=O)[C@@H](Cc3ccccc3)NC(=O)[C@@H]([C@@H](C)CC)NC(=O)[C@@H](CCCN)NC2=O)[C@@H](C)CC)CS1 ({Ileψ(thiazoline)Cys}-LE[d(aIle)]K[dOrn][d(aIle)][dF][dH][dD][dN]; lactam 4-C) | -0.723% (inactive) | 
O=C(N/N=C\c1ccc([N+](=O)[O-])o1)c1ccc(O)cc1 |  | 794 nM (active)
C[C@@H](CNC1CCCCC1)OC(=O)c1ccccc1 |  | 891 nM (active)
CCOC(=O)O[C@@H](C)OC(=O)[C@@H]1N2C(=O)[C@@H](NC(=O)[C@@H](N)c3ccccc3)[C@H]2SC1(C)C | -21.9% (inactive) | 
Cc1cccc(CN2CCN([C@@H](c3ccccc3)c3ccc(Cl)cc3)CC2)c1 |  | 3550 nM (active)
Cc1ccsc1/C=C\C1=NCCCN1C | 2.35% (inactive) | 
C#C[C@]1(O)CC[C@@H]2[C@H]3CCC4=CCCC[C@@H]4[C@@H]3CC[C@@]21C | -25.8% (inactive) | 
CC1(C)[C@@H](OC(=O)CCC(=O)O)CC[C@@]2(C)[C@H]1CC[C@@]1(C)[C@H]2C(=O)C=C2[C@H]3C[C@](C)(C(=O)O)CC[C@]3(C)CC[C@@]21C | 8.6% (inactive) | 
C[C@H](CCC(=O)O)[C@H]1CC[C@@H]2[C@@H]3[C@@H](O)C[C@H]4C[C@@H](O)CC[C@@]4(C)[C@H]3CC[C@@]21C | -4.19% (inactive) | 
CN1CCO[C@H](c2ccccc2)c2ccccc2C1 | -7.03% (inactive) | 
